We go through 29 molecules from the supplement of paper PMC13380429.

Experiment [1] relates to Vero E6 infected with SARS-CoV-2. Briefly: morphology score (similarity to uninfected cells); higher = more like uninfected cells. To be noted: 24 h.
For experiment [2] the test system is unchanged. Briefly: SARS-CoV-2 infection rate relative to infected DMSO; higher = more infection, active = 60 or less. The following applies: 24 h.

Molecule `C[N+]1(C)CCC(OC(=O)C(c2ccccc2)c2ccccc2)CC1` (10 µM) yielded a morphology score in experiment [1] of 0.103. In addition, the SARS-CoV-2 infection rate in experiment [2] was 114% (inactive).

`COc1ccc(Nc2nccc(NCCO)n2)cc1` [cardiogenol-C] (10 µM) gave a morphology score in experiment [1] of 0.0849. For the same molecule, in experiment [2], the SARS-CoV-2 infection rate is 100% (inactive).

`O/N=C/c1ccc(-c2ccc(O)c(F)c2)c(Cl)c1O` (10 µM) gave a morphology score in experiment [1] of 0.342. Further, in experiment [2], the SARS-CoV-2 infection rate was 76.5% (inactive).

In experiment [1], `O=C(OCCOCCO)c1ccccc1Nc1cccc(C(F)(F)F)c1` [etofenamate] (10 µM) registered a morphology score of -0.0601. In experiment [2], the SARS-CoV-2 infection rate is 112% (inactive).

With `CS(=O)(=O)Nc1c(O)ccc2c1CCC[C@H]2C1=NCCN1` (10 µM), the morphology score in experiment [1] was found to be 0.0346. Further, the SARS-CoV-2 infection rate in experiment [2] is 110% (inactive).

The molecule `Cc1cc(OI)c(C(C)C)cc1-c1cc(C(C)C)c(OI)cc1C` [thymol-iodide] (10 µM) gave a morphology score in experiment [1] of -0.117. In addition, the SARS-CoV-2 infection rate in experiment [2] was 104% (inactive).

For `C=CCN1CC[C@]23CCCC[C@H]2[C@H]1Cc1ccc(O)cc13` [levallorphan] (10 µM), in experiment [1], the morphology score was -0.0532. The SARS-CoV-2 infection rate in experiment [2] was 114% (inactive).

With `CCn1cc(C(=O)O)c(=O)c2cc(F)c(N3CCNCC3)cc21` [norfloxacin] (10 µM), the morphology score in experiment [1] was found to be 0.204. Further, the SARS-CoV-2 infection rate in experiment [2] was 86% (inactive).

With `COCCOc1ccc2c(c1)ncn2-c1ccc2cccc(N3CCC(N)CC3)c2n1` (0.833333 µM), the morphology score in experiment [1] was -0.0191. Further, in experiment [2], the SARS-CoV-2 infection rate is 106% (inactive).

Molecule `CCN1CCN(c2ccc(Nc3cc(N(C)C(=O)Nc4c(Cl)c(OC)cc(OC)c4Cl)ncn3)cc2)CC1` (0.833333 µM) yielded a morphology score in experiment [1] of -0.0528. The SARS-CoV-2 infection rate in experiment [2] was 117% (inactive).

In experiment [1], `CCc1ccc2c(-c3cccc(Cl)c3)nc(=O)n(CC)c2n1` (10 µM) came in with a morphology score of 0.375. Further, the SARS-CoV-2 infection rate in experiment [2] is 100% (inactive).

In experiment [1], `CN1C(=O)C[C@@H](C(=O)N[C@@H](Cc2c[nH]cn2)C(=O)N2CCC[C@H]2C(N)=O)NC1=O` [taltirelin] (10 µM) showed a morphology score of 0.0707. Besides, in experiment [2], the SARS-CoV-2 infection rate is 87% (inactive).

For `CCc1ccccc1OC[C@@H](O)CN[C@H]1CCCc2ccccc21` (10 µM), the morphology score in experiment [1] was 0.0335. Also, the SARS-CoV-2 infection rate in experiment [2] was 93% (inactive).

Regarding `C[C@H]1CO[C@@H]2Cn3cc(C(=O)NCc4ccc(F)cc4F)c(=O)c(O)c3C(=O)N12` (10 µM), in experiment [1], the morphology score is -0.00851. Further, in experiment [2], the SARS-CoV-2 infection rate was 108% (inactive).

In experiment [1], `C[C@@H](c1ccc2nccn2c1)n1nnc2ncc(-c3cnn(C)c3)nc21` [savolitinib] (10 µM) displayed a morphology score of -0.18. Besides, in experiment [2], the SARS-CoV-2 infection rate was 104% (inactive).

With `O=C1CNC(=O)CN1` [piperazinedione] (0.833333 µM), the morphology score in experiment [1] turned out to be 0.0804. In addition, the SARS-CoV-2 infection rate in experiment [2] was 106% (inactive).

On to `O=C(O)CCc1nc(-c2ccccc2)c(-c2ccccc2)o1` [oxaprozin] (10 µM), for which the morphology score in experiment [1] was -0.00592. The SARS-CoV-2 infection rate in experiment [2] is 116% (inactive).

Regarding `CCCCCCCCCCC(CO)CCCCCCCC` (stereo not drawn) [2-octyldodecan-1-ol] (10 µM), the morphology score in experiment [1] was 0.0425. Besides, the SARS-CoV-2 infection rate in experiment [2] is 110% (inactive).

`CC(C)(C)c1ccc(C(=O)CCCN2CCC(OC(c3ccccc3)c3ccccc3)CC2)cc1` [ebastine] (10 µM) showed a morphology score in experiment [1] of 0.606. The SARS-CoV-2 infection rate in experiment [2] is 50% (active).

Molecule `CC(C)c1ccccc1S(=O)(=O)c1cc(N)c2ncccc2c1[N+](=O)[O-]` (10 µM) yielded a morphology score in experiment [1] of 0.225. For the same molecule, the SARS-CoV-2 infection rate in experiment [2] was 95.5% (inactive).

Molecule `CNC(=O)[C@@H](c1ccccc1)N1CCc2cc(OC)c(OC)cc2[C@@H]1CCc1ccc(C(F)(F)F)cc1` [almorexant] (10 µM) gave a morphology score in experiment [1] of -0.0542. For the same molecule, in experiment [2], the SARS-CoV-2 infection rate was 105% (inactive).

Regarding `CC(C)(O)CC[C@@H](O)[C@](C)(O)[C@H]1CC[C@@]2(O)C3=CC(=O)[C@@H]4C[C@@H](O)[C@@H](O)C[C@]4(C)[C@H]3CC[C@]12C` [20-hydroxyecdysone] (10 µM), in experiment [1], the morphology score was determined as 0.0401. The SARS-CoV-2 infection rate in experiment [2] is 108% (inactive).

Molecule `Cc1nc(C)c(C)nc1C` [chuanxiongzine] (10 µM) returned a morphology score in experiment [1] of -0.146. For the same molecule, the SARS-CoV-2 infection rate in experiment [2] was 118% (inactive).

In experiment [1], `COc1ccc2[nH]cc(CCNC(C)=O)c2c1` [melatonin] (10 µM) came in with a morphology score of 0.0444. Further, in experiment [2], the SARS-CoV-2 infection rate was 105% (inactive).

Regarding `Cn1ncnc1[C@H]1c2n[nH]c(=O)c3cc(F)cc(c23)N[C@@H]1c1ccc(F)cc1` [talazoparib] (0.833333 µM), the morphology score in experiment [1] was -0.223. In addition, the SARS-CoV-2 infection rate in experiment [2] is 113% (inactive).

As to `CC(C)Oc1ccc(-c2nc(-c3cccc4c3CC[C@H]4NCCC(=O)O)no2)cc1C#N` (10 µM), the morphology score in experiment [1] stood at 0.181. In addition, in experiment [2], the SARS-CoV-2 infection rate was 96.5% (inactive).

For `Cc1ccc2c(-c3ccccc3)nc(=O)n(C(C)C)c2c1` [proquazone] (10 µM), the morphology score in experiment [1] was 0.0698. Moreover, in experiment [2], the SARS-CoV-2 infection rate was 103% (inactive).

`CC1=C(CCC(=O)O)c2cc3[nH]c(cc4nc(cc5[nH]c(cc1n2)c(C)c5C(C)O)C(C)=C4C(C)O)c(C)c3CCC(=O)O` (stereo not drawn) [hematoporphyrin] (10 µM) came in with a morphology score in experiment [1] of -0.184. The SARS-CoV-2 infection rate in experiment [2] is 116% (inactive).

In experiment [1], `COc1ccc(C2CNC(=O)NC2)cc1O[C@H]1C[C@@H]2CC[C@H]1C2` [atizoram] (10 µM) registered a morphology score of 0.369. In addition, the SARS-CoV-2 infection rate in experiment [2] was 93.5% (inactive).
